A short description of assay [1]: BSK_CASM3C_SRB: Viability Assessment in the BioMAP Diversity Plus: CASM3C Assay (AID 2283050).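 Note: cells exposed to compound for 24 h.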 The settings on record: primary human coronary artery smooth muscle cells.
Read-out in assay [2]: Thrombomodulin, THBD (gene 7056)
In words: BSK_CASM3C_Thrombomodulin: BioMAP Diversity Plus: CASM3C Assay for Thrombomodulin Biomarker Activity (AID 2283051).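 Note: thrombomodulin protein level measured by ELISA 24 h after dosing.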 Particulars: primary human coronary artery smooth muscle cells; actives raise or lower the signal.

Read-out in assay [3]: Tissue Factor, F3 (gene 2152)
In words: BSK_CASM3C_TissueFactor: BioMAP Diversity Plus: CASM3C Assay for Tissue Factor Biomarker Activity (AID 2283052).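 Note: cell surface tissue factor protein level read by ELISA.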 Particulars: primary human coronary artery smooth muscle cells; actives raise or lower the signal.

Read-out in assay [4]: Interferon-gamma inducible Protein 10 (IP10), CXCL10 (gene 3627)
Nature of the assay: BSK_hDFCGF_IP10: BioMAP Diversity Plus: hDFCGF Assay for Interferon-gamma inducible Protein 10 (IP10) Biomarker Activity (AID 2283053). Particulars: primary human foreskin fibroblasts; actives raise or lower the signal. In short, it runs like this: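 Primary human foreskin fibroblasts exposed to chemicals for 24 h. IP-10 measured by ELISA; changes fitted bidirectionally against DMSO baseline.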

Read-out in assay [5]: Urokinase-type plasminogen activator receptor (uPAR), PLAUR (gene 5329)
In words: BSK_CASM3C_uPAR: BioMAP Diversity Plus: CASM3C Assay for Urokinase-type plasminogen activator receptor (uPAR) Biomarker Activity (AID 2283054).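 Note: cell-surface uPAR protein level quantified by ELISA.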 Particulars: primary human coronary artery smooth muscle cells; actives raise or lower the signal.

Read-out in assay [6]: Vascular cell adhesion molecule 1 (VCAM1), VCAM1 (gene 7412)
Nature of the assay: BSK_CASM3C_VCAM1: BioMAP Diversity Plus: CASM3C Assay for Vascular cell adhesion molecule 1 (VCAM1) Biomarker Activity (AID 2283055).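 Note: VCAM-1 protein level quantified by ELISA on the cells.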 The settings on record: primary human coronary artery smooth muscle cells; actives raise or lower the signal.

Read-out in assay [7]: Collagen III, COL3A1 (gene 1281)
In words: BSK_hDFCGF_CollagenIII: BioMAP Diversity Plus: hDFCGF Assay for Collagen III Biomarker Activity (AID 2283056). Particulars: primary human foreskin fibroblasts; actives raise or lower the signal. In short, it runs like this:
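ELISA readout of Collagen III in human dermal (foreskin) fibroblasts, taken 24 h post-treatment. Gain or loss relative to DMSO vehicle fitted in both directions.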

Read-out in assay [8]: Epidermal growth factor receptor (EGFR), EGFR (gene 1956)
In words: BSK_hDFCGF_EGFR: BioMAP Diversity Plus: hDFCGF Assay for Epidermal growth factor receptor (EGFR) Biomarker Activity (AID 2283057). The settings on record: primary human foreskin fibroblasts; actives raise or lower the signal. Summed up:
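Primary human foreskin fibroblasts (hDFCGF system), sampled 24 h after dosing; EGFR quantified by ELISA. Bidirectional fit relative to DMSO baseline; SRB total-protein staining in parallel cultures for cytotoxicity.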

Assay [9] in a line: BSK_hDFCGF_Proliferation: Cell Proliferation Assessment in the BioMAP Diversity Plus: hDFCGF Assay (AID 2283059).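 Note: curves fitted for both rise and fall of signal versus DMSO baseline.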 Particulars: primary human foreskin fibroblasts. Summed up:
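Sub-confluent human foreskin fibroblast cultures receive test chemical […]. Relative cell number is quantified by sulforhodamine B staining (0.1%, after 10% TCA fixation) at 560 nm, with bidirectional fitting referenced to DMSO.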

Read-out in assay [10]: Macrophage colony-stimulating factor (MCSF), CSF1 (gene 1435)
In words: BSK_hDFCGF_MCSF: BioMAP Diversity Plus: hDFCGF Assay for Macrophage colony-stimulating factor (MCSF) Biomarker Activity (AID 2283060). The settings on record: primary human foreskin fibroblasts; actives raise or lower the signal. In short, it runs like this: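 M-CSF levels read by ELISA at 24 h post-dosing in human skin fibroblasts. Parallel cultures stained with SRB assessed cytotoxicity at the same time point; response fitted in both directions against the DMSO baseline.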

The nature of assay [11]: BSK_hDFCGF_SRB: Viability Assessment in the BioMAP Diversity Plus: hDFCGF Assay (AID 2283061).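 Note: cells exposed to compound for 24 h before the read.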 The settings on record: primary human foreskin fibroblasts. Summed up: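 Viability was read as total protein: after 10% TCA fixation, wells were stained with 0.1% sulforhodamine B and read at 560 nm. Primary human foreskin fibroblasts were dosed for 24 h, with bidirectional fitting versus DMSO.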

Read-out in assay [12]: TIMP metallopeptidase inhibitor 1 (TIMP1), TIMP1 (gene 7076)
In words: BSK_hDFCGF_TIMP1: BioMAP Diversity Plus: hDFCGF Assay for TIMP metallopeptidase inhibitor 1 (TIMP1) Biomarker Activity (AID 2283062). The settings on record: primary human foreskin fibroblasts; actives raise or lower the signal. Summed up: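 TIMP-1 measured by ELISA 24 h after chemical dosing of primary human skin fibroblasts, with gain or loss fitted relative to DMSO. Parallel SRB staining (560 nm) monitored overt cytotoxicity.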

Read-out in assay [13]: Monokine induced gamma interferon (MIG), CXCL9 (gene 4283)
In words: BSK_hDFCGF_MIG: BioMAP Diversity Plus: hDFCGF Assay for Monokine induced gamma interferon (MIG) Biomarker Activity (AID 2283063). Particulars: primary human foreskin fibroblasts; actives raise or lower the signal. In short, it runs like this: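 Human primary foreskin fibroblasts in the hDFCGF system, exposed to test chemical for 24 h; MIG measured by ELISA. Bidirectional curve fitting against DMSO negative control as activity baseline.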

Read-out in assay [14]: Matrix Metallopeptidase 1 (MMP1), MMP1 (gene 4312)
Nature of the assay: BSK_hDFCGF_MMP1: BioMAP Diversity Plus: hDFCGF Assay for Matrix Metallopeptidase 1 (MMP1) Biomarker Activity (AID 2283064). Particulars: primary human foreskin fibroblasts; actives raise or lower the signal. In short, it runs like this:
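hDFCGF primary fibroblasts (human foreskin); chemical added; 24 h; MMP1 by ELISA; bidirectional fit vs DMSO.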

Read-out in assay [15]: Vascular cell adhesion molecule 1 (VCAM1), VCAM1 (gene 7412)
In words: BSK_hDFCGF_VCAM1: BioMAP Diversity Plus: hDFCGF Assay for Vascular cell adhesion molecule 1 (VCAM1) Biomarker Activity (AID 2283065).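 For AC50: VCAM-1 protein level quantified by ELISA after 24 h chemical exposure.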 Particulars: primary human foreskin fibroblasts; actives raise or lower the signal. Summed up:
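ELISA readout of VCAM-1 on human dermal fibroblast primary cultures, 24 h after chemical exposure. Gain or loss of signal fitted in both directions against DMSO baseline.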

Read-out in assay [16]: Plasminogen activator inhibitor-1 (PAI1), SERPINE1 (gene 5054)
Nature of the assay: BSK_hDFCGF_PAI1: BioMAP Diversity Plus: hDFCGF Assay for Plasminogen activator inhibitor-1 (PAI1) Biomarker Activity (AID 2283066). Particulars: primary human foreskin fibroblasts; actives raise or lower the signal. In short, it runs like this:
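Human foreskin fibroblast primary cells, 24 h chemical exposure; PAI-1 measured by ELISA. Bidirectional fitting relative to DMSO; parallel cultures stained with SRB for total protein to flag overt cytotoxicity.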

Read-out in assay [17]: Interferon-gamma inducible Protein 10 (IP10), CXCL10 (gene 3627)
In words: BSK_KF3CT_IP10: BioMAP Diversity Plus: KF3CT Assay for Interferon-gamma inducible Protein 10 (IP10) Biomarker Activity (AID 2283068). Particulars: primary human keratinocytes with fibroblasts; actives raise or lower the signal. Summed up: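 ELISA read-out of IP-10 after 24 h chemical dosing of human skin primary co-culture (keratinocytes, foreskin fibroblasts). Gain or loss of signal relative to DMSO, bidirectional curve fit.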

Assay [18] can be described thus: BSK_KF3CT_SRB: Viability Assessment in the BioMAP Diversity Plus: KF3CT Assay (AID 2283069).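 Note: total protein by sulforhodamine B staining as a cytotoxicity measure; read 24 h after compound addition.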 Particulars: primary human keratinocytes with fibroblasts. In short, it runs like this:
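Keratinocytes co-cultured with foreskin fibroblasts (human primary); chemical added, 24 h; fix 10% TCA, stain 0.1% SRB, A560. Bidirectional fit vs DMSO.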

Read-out in assay [19]: Intercellular Adhesion Molecule 1 (ICAM1), ICAM1 (gene 3383)
In words: BSK_KF3CT_ICAM1: BioMAP Diversity Plus: KF3CT Assay for Intercellular Adhesion Molecule 1 (ICAM1) Biomarker Activity (AID 2283067). Particulars: primary human keratinocytes with fibroblasts; actives raise or lower the signal. In short, it runs like this:
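Cell-surface ICAM-1 was measured by ELISA 24 h after dosing primary human skin keratinocytes co-cultured with fibroblasts. Parallel SRB staining tracked overt cytotoxicity. Gain or loss of signal was fitted relative to DMSO.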

The structures appear in SMILES notation. Calls of active or inactive are those of the source. Rule for the calls: active = hit-call score of the fitted dose curve at least 0.9, where 1 is the maximum; inactive = score below 0.9.

Regarding `C1CNCCN1`, the result in [1], in [2], in [3], in [4], in assay [5] and in [6] was inactive. The outcome in [7], in [8], in assay [9], in assay [10], in assay [11] and in assay [12] was inactive. The result in assay [13], in [14], in assay [15], in assay [16], in assay [17] and in assay [18] was inactive.

Turning to `O=C(Cl)c1c(Cl)c(Cl)c(C(=O)Cl)c(Cl)c1Cl`, the outcome in [1], in [2], in [3], in assay [4], in assay [5] and in [6] was inactive. Also, the result in [7], in [8], in assay [9], in assay [10], in assay [11] and in assay [12] was inactive. Moreover, the outcome in assay [14], in assay [15], in assay [17] and in [18] was inactive. Besides, in [16], the AC50 (in general, the midpoint of the concentration-response curve, whichever way the signal moves) is 0.016 µM (active).

Take `C=CC(=O)OCCCCCCCC(C)C`: the outcome in assay [1], in assay [2], in [3], in assay [4], in assay [5] and in [7] was inactive. The result in assay [8], in [12], in assay [14], in [17] and in assay [18] was inactive. For the same molecule, the concentration at half-maximal activity (AC50) is 20 µM (active) in [6]; 9.62 µM (active) in assay [9]; 20 µM (active) in [10]; 25.6 µM (active) in assay [11]; 20 µM (active) in assay [13]; 12.3 µM (active) in assay [15]. In addition, the AC50 in assay [16] was 5.93 µM (active).

As to `c1ccc2c(c1)[nH]c1ccccc12`, the outcome in [1], in [2], in assay [3], in assay [4], in assay [5] and in assay [6] was inactive. Also, the outcome in assay [7], in [8], in [9], in assay [10], in assay [11] and in assay [12] was inactive. In addition, the result in [14], in assay [15], in assay [16], in [19], in assay [17] and in [18] was inactive.

For `CCCCCCCCCCCC(C)=O`, the AC50 in assay [1] was 20 µM (active); in [3], 0.82 µM (active); in assay [5], 20 µM (active); in assay [9] it was 24.6 µM (active). Moreover, the result in [2], in assay [4], in assay [6], in assay [7], in assay [8] and in assay [10] was inactive. Moreover, the result in assay [11], in [12], in assay [14], in assay [15], in assay [16] and in assay [17] was inactive. For the same molecule, the result in [18] was inactive.

Consider `Oc1ccc(/C=C/c2cc(O)cc(O)c2)cc1`, for which the result in [1], in assay [2], in assay [4], in [5], in assay [6] and in assay [7] was inactive. The outcome in [8], in assay [10], in assay [11], in assay [12], in [14] and in assay [15] was inactive. Besides, the outcome in assay [19], in assay [17] and in [18] was inactive. Further, the figures for the AC50 in assay [3], in [9] and in assay [16] were 7.96 µM (active), 17.5 µM (active) and 0.474 µM (active), respectively.

For `Nc1cccc(N)n1`, the result in [1], in assay [2], in assay [3], in [4], in assay [5] and in [6] was inactive. Moreover, the result in assay [7], in assay [8], in assay [9], in assay [10], in [11] and in [12] was inactive. Besides, the outcome in assay [14], in assay [15], in assay [16], in assay [19], in [17] and in assay [18] was inactive.
